Screening results from PubChem.
G9a inh = blocks human histone lysine methyltransferase G9a | Potency, µM (doses to about 102 µM), inactives show at the highest dose activity, negative = inhibition, usual class: inhibitors | Q96KQ7 | G9a H3K9 monomethylation, AlphaScreen, 2 h | 350,000 compounds, 8.8% hits; also: potency is read from the fitted curve at half-maximal effect; % is scaled to controls: 0 for no effect and ±100 for the full control effect; nearly all actives have a fitted effect of over 75% in size
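Chemiluminescent proximity detection of H3K9 monomethylation, read after 10 min bead incubation in the dark. Reaction: 20 nM G9a, 500 nM biotin-H3K9 peptide, 20 uM SAM cofactor, 2 h, room temperature, following 15 min enzyme-compound preincubation.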
BAZ2B inh = inhibitors of human BAZ2B bromodomain; Q9UIF8; AlphaScreen BAZ2B-H3K14Ac peptide displacement; Potency, µM (doses to about 114 µM), inactives show at the top dose activity change, negative = inhibition, actives largely listed as inhibitors; 360,000 compounds, 4.4% hits; also: potency is read from the fitted curve at half-maximal effect; % is scaled to controls: 0 for no effect and ±100 for the full control effect; nearly all actives have a fitted effect of over 60% in size
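AlphaScreen displacement: compounds (up to 110uM) incubated 30 min at room temperature with a preformed 50 nM BAZ2B/50 nM biotinylated H3K14Ac peptide complex in PBS pH 7.4 with Tween-20. Donor and acceptor beads at 10 ug/mL final added, 20 min light-protected before reading.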
JMJD2A Tudor = JMJD2A Tudor domain (human) inhibition | O75164 | AlphaScreen JMJD2A-Tudor / H3K4me3 peptide binding | Potency, µM (doses to about 114 µM), for inactives: top-dose activity change, negative = inhibition, most hits filed as inhibitors | 390,000 compounds, 4.4% hits; also: potency is read from the fitted curve at half-maximal effect; % is scaled to controls: 0 for no effect and ±100 for the full control effect; nearly all actives have a fitted effect of over 50% in size
Target sequence (O75164 whole entry, looked up, the tested form may be a part): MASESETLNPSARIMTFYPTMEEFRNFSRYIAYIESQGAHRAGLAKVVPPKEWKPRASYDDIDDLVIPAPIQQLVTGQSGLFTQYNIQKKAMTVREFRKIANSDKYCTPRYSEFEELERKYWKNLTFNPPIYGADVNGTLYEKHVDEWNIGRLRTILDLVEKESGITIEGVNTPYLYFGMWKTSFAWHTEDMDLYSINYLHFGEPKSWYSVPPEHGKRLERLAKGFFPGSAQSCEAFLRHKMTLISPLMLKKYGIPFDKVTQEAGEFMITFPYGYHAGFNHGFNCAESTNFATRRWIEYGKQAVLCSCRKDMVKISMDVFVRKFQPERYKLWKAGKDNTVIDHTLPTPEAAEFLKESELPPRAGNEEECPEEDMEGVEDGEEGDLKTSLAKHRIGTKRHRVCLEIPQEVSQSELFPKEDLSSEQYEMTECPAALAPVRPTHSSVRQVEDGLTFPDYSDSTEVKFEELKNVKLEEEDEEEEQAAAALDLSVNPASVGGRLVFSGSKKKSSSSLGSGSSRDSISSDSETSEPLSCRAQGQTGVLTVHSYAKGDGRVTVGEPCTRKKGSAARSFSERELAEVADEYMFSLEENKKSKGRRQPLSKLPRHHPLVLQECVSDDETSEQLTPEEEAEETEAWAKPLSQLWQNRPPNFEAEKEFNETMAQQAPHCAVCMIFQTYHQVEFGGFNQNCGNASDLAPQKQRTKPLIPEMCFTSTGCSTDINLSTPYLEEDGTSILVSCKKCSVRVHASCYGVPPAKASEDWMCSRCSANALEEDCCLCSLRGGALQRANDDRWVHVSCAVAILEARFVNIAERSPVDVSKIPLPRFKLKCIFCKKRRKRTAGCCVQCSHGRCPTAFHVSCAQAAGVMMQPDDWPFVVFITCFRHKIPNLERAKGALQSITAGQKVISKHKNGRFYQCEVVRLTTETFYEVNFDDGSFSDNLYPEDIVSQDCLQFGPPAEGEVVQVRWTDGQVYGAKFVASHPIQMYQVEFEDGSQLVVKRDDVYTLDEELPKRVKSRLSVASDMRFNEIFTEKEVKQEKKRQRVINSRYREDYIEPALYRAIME
Six1-Eya2 inh = Six1/Eya2 interaction inhibition; AlphaScreen GST-Six1/His-Eya2 binding, biochemical; stronger effect = lower value; 360,000 compounds, 0.56% hits; Q15475+O00167; activity change, % (no concentration beside the values); in the data active = activity change below about -65%; inconclusive = mostly about -30% to -63%; also: % is scaled to controls: 0 for no effect and ±100 for the full control effect
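Homogeneous AlphaScreen proximity assay pairing GST-Six1 with His-tagged Eya2 (added as 5X mix: 250 nM and 500 nM) in 50 mM Tris pH 8.0, 300 mM NaCl, 1 mM TCEP. Glutathione donor and nickel acceptor beads; 1 h, 37 °C, dark.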
HP1b binding inh = HP1-beta chromodomain-methylated histone interaction inhibition; P83916; AlphaScreen HP1-beta / biotin-H3K9me3 peptide binding; Potency, µM (series often up to 114 µM), for inactives: top-dose activity change, negative = inhibition, actives largely listed as inhibitors; 390,000 compounds, 0.56% hits; AID 540317; also: potency is read from the fitted curve at half-maximal effect; nearly all actives have a fitted effect of over 70% in size
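HP1-beta protein (50 nM final) preincubated 30 min at room temperature with biotinylated H3(1-18)K9me3 peptide (50 nM) in PBS pH 7.4, 0.01% Tween-20, then compound added for 30 min. AlphaScreen streptavidin donor/nickel chelate acceptor beads (10 ug/mL final), 30 min dark, luminescence read.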
CtBP-E1A blk = blocks the CtBP interaction with E1A | AlphaScreen GST-E1A/His-CtBP binding, 1536-well; stronger effect = lower value | activity change, % (no concentration beside the values) | 340,000 compounds, 0.49% hits | AID 651724; in the data active = activity change below about -65%; inconclusive = mostly about -30% to -63%; also: % is scaled to controls: 0 for no effect and ±100 for the full control effect
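Steps: dispense buffer (Tris pH 8.0, NaCl 300 mM, TCEP 1 mM, BSA, Tween 20); add 5X protein mix (GST-E1A, His-CtBP, 125 nM each); pin 23 nL compound; 2 h at 37 °C, dark; add 5X beads (50 ug/mL); 1 h; read.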
* hit, by the source's call; ? = inconclusive; nt = no result given; ! = a repeat was not active; [ ] = another dose, or the depositor's remark. Sampled rows, rich in hits. Any-hit rate of the full collection: about 10%. Unless noted, calls follow the shape of the dose curve; as a rule, active = well fitted inhibition curve with a large enough effect; inconclusive = small, poorly fitted or top-dose-only effect; inactive = no such curve, though single readings can be large or run the other way.

SMILES	G9a inh	BAZ2B inh	JMJD2A Tudor	Six1-Eya2 inh	HP1b binding inh	CtBP-E1A blk
CCN(CC)c1ccc(NC(=O)c2cnn(-c3ccccc3)c2-n2cccc2)c(C)c1	?	-18.1%	-27.9%	nt	33.5%	nt
O=C(O)C(Cc1ccccc1)N1C(=O)/C(=C/C=C/c2ccco2)SC1=S (centres undefined)	nt	8.91µM*	10µM*	?	10µM*	5.2
COc1ccc(-c2cc(OC(=O)c3cccc(Cl)c3)c3c(C)oc(C)c3c(=O)c2)cc1	14.1µM*	50.1µM*	?	nt	0.9%	nt
COc1ccc(OC)c(CCNC(=O)c2cc3c(=O)n(C)c4ccccc4c3n2C)c1	-37.9%[59 µM]	?	-19.2%	nt	12.3%	nt
CC(=O)OCC(=O)N1N=C(c2ccc3ccccc3c2)CC1c1ccccc1 (centres undefined)	-8.8%	-18.9%	-17.5%	6.6	26.3%	-0.6
O=C(Cc1ccccc1)N/N=C/c1cccn1-c1ccc([N+](=O)[O-])cc1	7.08µM*	25.1µM*	-32.9%	?	?	-21.5
C=C1CCN(C(CC(C)C)C(=O)NCCCc2ccccc2)S(=O)(=O)c2ccccc21 (centres undefined)	nt	nt	-3.4%	nt	51.3%	nt
Cc1cccc(C(c2sc3nc(-c4ccco4)nn3c2O)N2CCN(Cc3ccccc3)CC2)c1 (centres undefined)	-43.0%[59 µM]	-29.0%	-31.2%	nt	34.9%	nt
COc1ccc(C(=O)COC(=O)C2CC3CCCC(C2)C3=O)cc1Br (centres undefined)	12.1%[0.501 µM]	-3.9%	-4.8%	-2.9	37.7%	7.4
COc1cccc(NC(=O)CSc2nccn2-c2cccc(OC)c2)c1	39.8µM*	?	?	-12.6	-25.1%	-12.5
Cc1cc(OCC(O)CN2CCCC2)ccc1C(C)C (centres undefined)	nt	8.7%	-17.0%	3.0	22.3%	nt
CC(C)Oc1ccc(C(=O)N(Cc2ccc(N(C)C)cc2)Cc2ccco2)cc1	11.2µM*	12.6µM*	25.1µM*	nt	?	nt
O=C1c2ccccc2C(=O)N1c1cccc(Cl)c1	nt	nt	-12.9%	nt	nt	nt
CCC(=O)Nc1ccc(NC(=O)CSc2nnnn2C2CCCC2)cc1C	25.0%	20.3%	-0.7%	5.1	32.8%	9.2
CC(=O)c1ccc(CCCc2ccc(C(C)=O)cc2)cc1	nt	nt	51.7%	12.0	33.3%	31.1
Cc1cnc(C(=O)OCC(=O)N=c2sccn2Cc2ccccc2Cl)cn1	4.3%	-18.6%	-12.1%	0.2	38.7%	9.2
CC(C)(C)OC(=O)NCc1ccc(CNC(=O)c2nc[nH]c2C(=O)N2CCc3ccccc3C2)cc1	9.1%[2.33 µM]	50.1µM*	-22.5%	-24.7	45.4%	-12.0
O=C(CSc1nnc(Cn2c(=O)sc3ccccc32)n1-c1ccccc1)Nc1nccs1	35.5µM*	-8.6%	-16.2%	-0.4	50.3%	-16.1
Cc1ccc(N2C(=O)[C@@H]3[C@H](C2=O)C2c4ccccc4C=CN2[C@@H]3C(=O)c2ccco2)c(C)c1 (some centres undefined)	5.8%[2.33 µM]	-33.2%	?	7.8	-25.9%	-7.0
S=C(NCCc1ccccc1)Nc1cccc2cnccc12	50.1µM*	?	-30.1%	0.3	-8.4%	2.6
Cc1cccc(Nc2ccccc2C(=O)OCC(=O)NCc2ccco2)c1C	-11.6%[0.0925 µM]	50.1µM*	44.7µM*	-4.4	-14.6%	3.8
Cc1nc(SCC(=O)N2CCN(C(=O)c3cccs3)CC2)c2c(C)c(C)sc2n1	17.8µM*	-23.9%	-18.6%	9.3	39.2%	0.0
CCOc1cc(NC(=S)NCCCN2CCOCC2)c(OCC)cc1NC(=O)c1ccco1	-16.3%	-20.0%	-23.7%	2.5	0.4%	-0.3
N[C@@H](CS(=O)O)C(=O)O	21.2µM*!	nt	nt	nt	nt	nt
CS(=O)(=O)Nc1cccc(C2=NN(S(=O)(=O)c3ccc(F)cc3)C(c3cccs3)C2)c1 (centres undefined)	-18.4%[59 µM]	-4.7%	79.4µM*	0.0	-5.3%	-1.0
SMILES	G9a inh	BAZ2B inh	JMJD2A Tudor	Six1-Eya2 inh	HP1b binding inh	CtBP-E1A blk
Cc1csc(NC(=O)/C=C/c2ccco2)n1	20µM*	-37.9%	-21.9%	-14.0	10.4%	11.5
O=C(NNC(=O)c1ccccc1Br)c1ccccc1Cl	-3.1%	-2.2%	-16.3%	2.9	22.6%	-23.9
CCn1c(C)nc2cc(C(=O)NNC(=S)NC(=O)c3ccccc3)ccc21	17.8µM*	-1.2%	-22.3%	-1.3	31.3%	nt
N#Cc1ccc(C(=O)N2CCN(S(=O)(=O)c3ccc(Br)s3)CC2)cc1	?	-13.1%	-7.5%	-1.0	40.4%	nt
COC(=O)c1cc(C)sc1NC(=O)CSc1ncccn1	10µM*	-21.2%	-5.7%	-3.0	-3.0%	5.9
c1ccc(CN(CCN(Cc2ccccn2)Cc2ccccn2)Cc2ccccn2)nc1	-7.9%[59 µM]	nt	nt	nt	nt	nt
Cc1cccc(C(=O)NCc2nnc(SCC(=O)NC3=NCCS3)n2C)c1	-44.7%	4.9%	39.8µM*	8.6	15.9%	16.4
COc1cc(-c2nc(Cn3nnc(C(=O)Nc4ccc(C)cc4C)c3C)c(C)o2)cc(OC)c1OC	-14.9%[59 µM]	-5.2%	-6.8%	nt	10.0%	nt
O=[N+]([O-])c1cc(Br)c2c(c1)CCN2	nt	nt	nt	-14.9	nt	3.6
COc1ccccc1N1CCN(C(=O)CSc2nnc(NC(=O)C3CC3)s2)CC1	-7.4%	6.2%	0.7%	0.1	39.5%	0.7
Cc1ccccc1CN(c1ccc(C(=O)Nc2ccccc2C(=O)NCc2ccco2)cc1)S(C)(=O)=O	?	14.2%	-26.6%	-7.9	1.2%	-3.7
COc1ccc(CCN2C(=O)c3cccnc3C2=O)cc1OC	-41.6%	79.4µM*	-11.7%	-2.9	13.2%	-5.3
C/C(=N\Nc1ccc(C(=O)O)cc1)c1ccc(-n2ccnc2)cc1	12.6µM*	-22.9%	-29.3%	-2.4	31.9%	1.2
O=c1c2ccccc2cnn1Cc1n[nH]c(=S)n1-c1ccccc1Cl	4.47µM*	-29.5%	31.6µM*	9.7	39.7%	-0.4
Cc1ccc(C(=O)Nc2ccccc2C(=O)NCc2ccco2)cc1S(=O)(=O)N1CCCCC1	15.8µM*	-20.9%	?	-5.8	7.8%	-7.6
COc1cccc(CNc2nc3cc(-c4ccccc4CO)sc3c(=O)n2C)c1	nt	nt	nt	-0.9	nt	-6.6
O=C(O)CCCCCn1c(SCC(=O)c2ccc(O)c(O)c2)nc2ccsc2c1=O	79.4µM*	?	?	?	-1.9%	?
CCN(CC)S(=O)(=O)N1CCC(C(=O)NCc2ccc(C)cc2)CC1	-12.2%	1.5%	5.3%	4.3	13.4%	8.0
COc1ccccc1N(CC(=O)NC(C)(C)C)S(=O)(=O)c1cccs1	-13.4%	0.7%	56.2µM*	6.8	-3.8%	-8.8
NC(=O)CCCCC(=O)OCCCc1cccs1	-5.8%[59 µM]	?	89.1µM*	0.7	4.4%	-5.2
Cc1cccc(CSc2ncccc2C(=O)O)c1	11.2µM*	-27.6%	50.1µM*	5.4	42.3%	16.4
COc1ccc(CN(Cc2cccnc2)S(=O)(=O)c2ccc(-n3cnnn3)c(OC)c2)cc1	1.9%	-24.9%	-20.0%	1.5	18.8%	-0.4
